Shown are actives, neighbours in structure and some others; about 7.3% of the full set was active somewhere.
Rab9 promoter act: Rab9 promoter activation; hit rate 2.8% among 320,000; Potency, µM (titrated, usually from 9.22 µM), inactives show at the highest dose activation, negative = inhibition, usual class: activators; AID 485297; Huh7 Rab9 promoter-luciferase reporter, luminescence, 24 h; further: % of control where 0% means no effect; nearly all actives have a fitted effect of over 60% in size
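Using Huh7 cells stably transfected with Rab9 promoter–luciferase, compounds were incubated 24 h at 37 °C, 5% CO2; luciferase luminescence was read 10 min after reagent addition.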
FLuc modulator: firefly luciferase modulation, counter-screen for miR-21 project; P08659; purified FLuc, Km substrates, luminescence inhibition; Potency, µM (top dose mostly 57.5 µM), inactives show top-dose activity change, negative = inhibition, usual class: inhibitors; hit rate 6.9% among 360,000; AID 588342;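 further: plate controls were vehicle for no effect and reference inhibitor for full effect; nearly all actives have a fitted effect of over 55% in size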
Target sequence (P08659 whole entry, looked up): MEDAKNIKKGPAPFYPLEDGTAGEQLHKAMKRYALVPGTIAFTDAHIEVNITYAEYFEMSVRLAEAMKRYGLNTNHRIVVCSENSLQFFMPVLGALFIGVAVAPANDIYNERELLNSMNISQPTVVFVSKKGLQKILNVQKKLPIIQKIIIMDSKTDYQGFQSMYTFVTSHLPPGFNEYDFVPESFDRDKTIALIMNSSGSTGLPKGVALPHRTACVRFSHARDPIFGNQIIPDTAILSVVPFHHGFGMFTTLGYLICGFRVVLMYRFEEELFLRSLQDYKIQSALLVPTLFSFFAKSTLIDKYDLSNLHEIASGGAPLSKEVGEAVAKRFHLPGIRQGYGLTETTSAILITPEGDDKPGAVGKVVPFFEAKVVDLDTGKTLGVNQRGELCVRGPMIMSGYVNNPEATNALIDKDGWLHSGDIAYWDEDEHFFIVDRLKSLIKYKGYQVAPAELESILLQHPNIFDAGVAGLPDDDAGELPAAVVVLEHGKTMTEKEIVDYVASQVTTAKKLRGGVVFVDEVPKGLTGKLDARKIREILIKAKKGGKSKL
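Purified P. pyralis luciferase (10nM final) with 10uM D-luciferin and 10uM ATP (Km levels) in 50mM Tris acetate pH 7.5, 10mM Mg acetate, 0.01% Tween-20, 0.05% BSA; qHTS 6-point titration, ~60 µM downward; luminescence read.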
ELG1 genotox: inducers of genotoxicity in HEK293T ELG1-luciferase cells | HEK293T ELG1-luciferase reporter, luminescence, 16 h | Potency, µM (titrated, usually from 46 µM), without a hit: at the top dose activity change, positive = activation, hits mostly activators | hit rate 1.3% among 330,000 | AID 504466; further: % of control where 0% means no effect; nearly all actives have a fitted effect of over 60% in size
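Luminescence read-out: rising ELG1-luciferase signal, reflecting elevated ELG1 protein under genetic stress, flags genotoxic compounds. Cells were treated for 16 hr at 37 °C before ONE-Glo detection.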
NPC1 promoter act: activators of NPC1 promoter; Huh7 NPC1 promoter luciferase reporter, 24 h; Potency, µM (highest dose often 9.22 µM), for the others: at the highest dose activation, hits mostly activators; hit rate 2.4% among 320,000; AID 485313; further: % of control where 0% means no effect; nearly all actives have a fitted effect of over 60% in size
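Readout is luciferase luminescence, reflecting NPC1 promoter activation in stably transfected Huh7 cells after 24 h compound exposure at 37 °C in reduced-serum medium with 10% FBS.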
SMN2 splice up: SMN2 splice variant enhancement | HEK293 SMN2-luciferase splicing reporter, luminescence, 30-36 h | Potency, µM (doses to about 46.1 µM), for inactives: at the top dose activity change, positive = activation, hits mostly activators | hit rate 2.8% among 210,000; further: % of control where 0% means no effect; nearly all actives have a fitted effect of over 55% in size
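HEK293 cells carry an SMN2 minigene-luciferase reporter in which exon 7 inclusion puts luciferase in frame. Cells were seeded at 2000 cells/well, attached for 10-12 hours, then exposed to compounds for 30-36 hours at 37C before ONE-Glo luminescence.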
Luc counter: blocks Kinase-Glo luciferase, a counter-screen artifact; AID 1379; Potency, µM (series often up to 38.3 µM), for inactives: at the highest dose activity change, negative = inhibition, actives largely listed as inhibitors; hit rate 0.28% among 200,000; Q27757; Kinase-Glo luciferase, ATP luminescence, 8 min; further: on the % scale 0 is the no-effect control and ±100 the full control effect; nearly all actives have a fitted effect of over 60% in size
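Inhibition of Kinase-Glo luciferase light generation was assessed at 10 uM ATP in pH 7.2 imidazole buffer, with luminescence measured after eight minutes at ambient temperature.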
The depositor's hits bear a star; [ ] = another dose, or the depositor's remark. The call rests on the fitted dose curve; in most records, active means well fitted curve in the direction sought with a large enough effect; inconclusive means small, poorly fitted or top-dose-only effect, or another doubt; inactive means no such curve, though single readings can be large; an effect the other way counts as inactive or inconclusive. Potency means the concentration at half of the fitted maximal effect.

What do the screens show for `O=C(Nc1ccc2nn(-c3ccccc3)nc2c1)c1ccc2c(c1)OCO2`?
Rab9 promoter act: -3%; FLuc modulator: -15%; ELG1 genotox: 9%; NPC1 promoter act: -2%; SMN2 splice up: 4%; Luc counter: -2%

Results for CCCCOc1ccc(S(=O)(=O)N2CCN(c3ccccc3OCC)CC2)cc1 ?
FLuc modulator: 5%; SMN2 splice up: 1%

Results for O=[N+]([O-])c1ccc(/C=N/Nc2ccccn2)cc1 ?
Rab9 promoter act: inconclusive; FLuc modulator: -18%; ELG1 genotox: 9%; NPC1 promoter act: inconclusive

What do the screens show for `CCOC(=O)c1cc(-c2ccccc2C)nn1Cc1cc(CC)no1`?
Rab9 promoter act: 26%; FLuc modulator: 17µM*; ELG1 genotox: 7%; NPC1 promoter act: 17%

How did CC(=O)CSc1ccc(-c2nc3cc(C)c(C)cc3[nH]2)cn1 do in these assays?
Rab9 promoter act: -5%; FLuc modulator: -2%; ELG1 genotox: 0%; NPC1 promoter act: -10%; Luc counter: -1%

What do the screens show for `O=C(CCCN1CCC(C(=O)c2ccc(F)cc2)CC1)c1ccc(F)cc1`?
Rab9 promoter act: 0%; FLuc modulator: 2%; ELG1 genotox: -8%; NPC1 promoter act: -1%

What do the screens show for `Cc1cc2oc(=O)cc(-c3ccccc3)c2c(C)c1-c1ccoc1`?
Luc counter: 2%[39.9 µM]

Results for CN=C1NN=C(c2cc(C)n(-c3c(C)n(C)n(-c4ccccc4)c3=O)c2C)CS1 ?
Rab9 promoter act: -3%; FLuc modulator: -1%; ELG1 genotox: 1%; NPC1 promoter act: 0%; SMN2 splice up: -2%; Luc counter: -1%

What do the screens show for `COc1ccc(/C=C2\SC(=O)N(CCNC(=O)C3=COCCO3)C2=O)cc1`?
Rab9 promoter act: 28%; FLuc modulator: inconclusive; ELG1 genotox: 16µM*; NPC1 promoter act: 2%

What do the screens show for `COc1ccc(-c2csc3c2[N+]2=CCC=C2C3=O)cc1`?
SMN2 splice up: -13%[9.22 µM]; Luc counter: -1%[7.66 µM]

Results for O=C(N/N=C/c1cccnc1)c1cc(-c2cccs2)nc2ccccc12 ?
Rab9 promoter act: -5%; FLuc modulator: 24µM*; ELG1 genotox: -6%; NPC1 promoter act: -6%; SMN2 splice up: 0%; Luc counter: -1%

How did CCS(=O)(=O)n1nc(-c2ccccc2)cc1N do in these assays?
Rab9 promoter act: 1%; FLuc modulator: 0%; ELG1 genotox: 0%; NPC1 promoter act: 5%; SMN2 splice up: -1%; Luc counter: -1%

What do the screens show for `CCN(CC)c1ccc(NC(=O)c2ccc(Br)o2)c(C)c1`?
Rab9 promoter act: 0%; FLuc modulator: -21%; ELG1 genotox: 18%; NPC1 promoter act: 15%; SMN2 splice up: 12%; Luc counter: 1%

Results for Cc1cc(C)cc(Nc2ncnc3c2nc2n3CCCC2)c1 ?
FLuc modulator: -13%

How did CCOc1cc(/C=N/NC(=O)c2ccc(NC(=O)C3CC3)cc2)ccc1O do in these assays?
Rab9 promoter act: 18%; FLuc modulator: inconclusive; ELG1 genotox: -5%; NPC1 promoter act: 0%

How did Cc1ccc(C(=O)Nc2ccc(C(=O)N3CCCCC3)cc2)o1 do in these assays?
Rab9 promoter act: inconclusive; FLuc modulator: 24µM*; ELG1 genotox: inconclusive; NPC1 promoter act: inconclusive

How did Cc1ccnc(NC(=O)c2ccccc2NC(=O)c2ccccc2)c1 do in these assays?
Rab9 promoter act: 0%; FLuc modulator: inconclusive; ELG1 genotox: -5%; NPC1 promoter act: -2%

How did Cc1cccc(CSc2nc3cccnc3n2Cc2ccc(C(=O)NCc3ccco3)cc2)c1 do in these assays?
FLuc modulator: 19µM*

What do the screens show for `N/C(=N\OC(=O)CCCc1ccccc1)c1ccccc1Cl`?
Rab9 promoter act: 2%; FLuc modulator: 6.7µM*; ELG1 genotox: inconclusive; NPC1 promoter act: 2%

What do the screens show for `COC(=O)c1sc(-c2ccccc2)cc1NC(=O)Nc1ccc(Cl)cc1`?
FLuc modulator: -8%; SMN2 splice up: 2%

How did Cc1ccc(C(=O)C=CNNC(=O)c2ccccc2)cc1 do in these assays?
Rab9 promoter act: 9%; FLuc modulator: 24µM*; ELG1 genotox: -1%; NPC1 promoter act: 12%

What do the screens show for `Cc1ccc(C)c(C(=O)COC(=O)c2cc(Cl)nc3ccccc23)c1`?
Rab9 promoter act: -3%; FLuc modulator: 12µM*; ELG1 genotox: 2%; NPC1 promoter act: 1%; SMN2 splice up: -10%; Luc counter: -2%

How did COc1cccc(-c2cc(C(=O)N3CCOCC3)no2)c1 do in these assays?
Rab9 promoter act: 1.4µM*; FLuc modulator: 8.5µM*; ELG1 genotox: inconclusive; NPC1 promoter act: 1.3µM*

How did CC1=C(C(=O)OC2CCCC2)C(c2ccccc2C(F)(F)F)CC(=O)N1 (centres undefined) do in these assays?
FLuc modulator: -1%; SMN2 splice up: -1%

What do the screens show for `CCc1nc(Oc2cccc(F)c2)c2oc3ccccc3c2n1`?
FLuc modulator: -2%

How did CCOC(=O)c1cccc(N/C=C/C(=O)c2ccc(OC)c(OC)c2)c1 do in these assays?
Rab9 promoter act: 1.6µM*; FLuc modulator: 11µM*; ELG1 genotox: inconclusive; NPC1 promoter act: 0.63µM*; SMN2 splice up: 64%; Luc counter: 1%

How did Cc1ccc(-c2csc(NC(=O)C3=COCCO3)n2)cc1 do in these assays?
Rab9 promoter act: 2.8µM*; FLuc modulator: 15µM*; ELG1 genotox: inconclusive; NPC1 promoter act: inconclusive; SMN2 splice up: 14µM*; Luc counter: -1%

How did O=C(Nc1nccs1)c1ccc([N+](=O)[O-])cc1 do in these assays?
Rab9 promoter act: 30%; FLuc modulator: -13%; ELG1 genotox: 14%; NPC1 promoter act: inconclusive

How did CCOC(=O)Cn1nnc(-c2cccc(OC)c2)n1 do in these assays?
Rab9 promoter act: 5%; FLuc modulator: 11µM*; ELG1 genotox: 6%; NPC1 promoter act: -1%; SMN2 splice up: -6%; Luc counter: -1%

How did CC(C)CN1C(=O)c2ccc(C(=O)Nc3ccncc3)cc2C1=O do in these assays?
Rab9 promoter act: -5%; FLuc modulator: -9%; ELG1 genotox: -4%; NPC1 promoter act: -12%; SMN2 splice up: -12%; Luc counter: -4%

How did Cc1ccc(C(=O)OCC(=O)N2CCNC2=O)c(C)c1 do in these assays?
Rab9 promoter act: inconclusive; FLuc modulator: 21µM*; ELG1 genotox: inconclusive; NPC1 promoter act: inconclusive

How did Cc1nn(-c2ccccc2)c(Cl)c1/C=N/NC(=O)c1ccc(CNc2ccccc2)o1 do in these assays?
Rab9 promoter act: 5%; FLuc modulator: 2.1µM*; ELG1 genotox: 1%; NPC1 promoter act: 15%; SMN2 splice up: inconclusive; Luc counter: 2%

Bioassay records as filed in PubChem BioAssay.
